Pf growth 96h: P. falciparum growth inhibition at 96 hours | AID 504834 | actives 6.9% (n = 320,000) | Potency, µM (doses to about 28.7 µM), inactives show at the top dose activity change, negative = inhibition, hits mostly inhibitors | P. falciparum luciferase reporter growth, 96 h; further: on the % scale 0 is the no-effect control and ±100 the full control effect
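Cell-based qHTS: luciferase-tagged P. falciparum in erythrocytes (2% hematocrit, 0.05% parasitemia final) incubated with compounds for 96 hours, 37 C, 5% CO2; luciferase detection reagent then added and luminescence measured.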
SARS PLP yeast: SARS-CoV PLP inhibition in yeast | S. cerevisiae expressing SARS-CoV PLpro, growth rescue | Potency, µM (highest dose often 32.9 µM), without a hit: at the highest dose activity, positive = growth rescue, usual class: activators | actives 0.19% (n = 330,000) | AID 485353; calls by dose curve; further: 0% is about no effect; nearly all actives have a fitted effect of over 55% in size
NS1 inh: blocks influenza NS1 protein function; Potency, µM (highest dose often 46.1 µM), for the others: top-dose activity, positive = more growth; actives 0.4% (n = 270,000); calls by dose curve; further: actives are rising curves; nearly all actives have a fitted effect of over 50% in size
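S. cerevisiae expressing influenza A NS1, grown in glucose, washed, then diluted 1:100 into pH 6.0 -URA galactose medium with 23 nl compound. Growth recovery read as OD600; NS1-free strain serves as control.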
RE007 growth inh: less growth of the S. pombe RE007 Vpr strain. S. pombe RE007 Vpr strain, BacTiter-Glo ATP luminescence, 24 h. Potency, µM (top dose mostly 92.2 µM), for inactives: top-dose activity change, negative = less growth, hits mostly inhibitors. actives 0.21% (n = 360,000). AID 651644; active means well fitted falling curve with a large enough effect; inconclusive means small, poorly fitted or top-dose-only effect; inactive means no such curve, though single readings can be large or run the other way; further: on the % scale 0 is the no-effect control and ±100 the full control effect; nearly all actives have a fitted effect of over 50% in size
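Fission yeast RE007 carrying one integrated HIV-1 vpr copy, seeded at OD 0.01 in PMG+AL medium with 23 nL pinned compound. Grown 24 h at 30 degrees; viability read by BacTiter-Glo luminescence after 5 min.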
Pf growth 48h: P. falciparum growth inhibition at 48 hours (one generation) | Potency, µM (titrated, usually from 28.7 µM), for inactives: top-dose activity change, negative = inhibition, usual class: inhibitors | actives 5.9% (n = 310,000) | P. falciparum luciferase growth in erythrocytes, 48 h; further: on the % scale 0 is the no-effect control and ±100 the full control effect
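Firefly luciferase activity from engineered P. falciparum reports growth; inhibitors lower the luminescent signal. Cultures contained 2% hematocrit erythrocytes at 0.1% final parasitemia.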
Starred values were filed as active, the others as inactive; ? = inconclusive; nt = no result given; ! = not confirmed by another sample; [ ] = remark or other dose. An excerpt weighted towards active compounds, which were near 9.5% of everything screened. Unless noted, the call rests on the fitted dose curve; in most records, active means well fitted inhibition curve with a large enough effect; inconclusive means small, poorly fitted or top-dose-only effect, or another doubt; inactive means no such curve, though single readings can be large or run the other way. Potency means the concentration at half of the fitted maximal effect.

SMILES | Pf growth 96h | SARS PLP yeast | NS1 inh | RE007 growth inh | Pf growth 48h
CC(=O)Nc1ccc(-c2csc(NC(=O)C3CC(=O)N(c4ccc5c(c4)OCCO5)C3)n2)cc1 (stereo unspecified) | ? | 0% | -34% | -8% | ?
CCCCOc1ccc(C(=O)NCCc2ccccc2)cc1 | 2.6µM* | ? | 1% | 5% | 27%
Cc1ccc(-c2nn(CC(=O)NN3CCOCC3)c(=O)c3ccccc23)cc1 | 19% | 0% | 0% | 2% | 26%
O=C(O)c1ccc(-[n+]2c(-c3ccccc3)cc(-c3ccccc3)cc2-c2ccccc2)cc1 | ? | -5% | nt | 6% | ?
CCOc1ccccc1NC(=O)C(OC(=O)c1ccc(NC(=O)CC#N)cc1)c1ccccc1 (stereo unspecified) | 2.3µM* | -3% | nt | -14% | 5.2µM*
O=C(Nc1nc2ccccc2[nH]1)C1CC(=O)N(c2ccc3c(c2)OCCO3)C1 (stereo unspecified) | 8.3µM* | -2% | -2% | 3% | 6%
Cc1cc2c(ncn2Cc2ccccc2)c(N)c1C | ? | 0% | nt | -7% | ?
Cc1ccc(Cl)cc1NC(=O)COC(=O)CC1CCCCC1 | ? | -7% | nt | -22% | ?
Cc1ccc(-n2c(C)cc(C(=O)OCC(=O)N(C)C3CCS(=O)(=O)C3)c2C)cc1 (stereo unspecified) | 42% | 6% | -8% | 1% | 1.7µM*
Cc1ccc(S(=O)(=O)Oc2ccc(C3C4=C(CCCC4=O)N(CCC(=O)O)C4=C3C(=O)CCC4)cc2Cl)cc1 | 3.3µM* | -5% | 23% | 15% | 3.3µM*
CCOC(=O)c1sc(NC(=O)c2ccccc2)cc1C | ? | -23% | -71% | -24% | nt
COc1cccc(N2CCN(C(=O)c3cccc(N4C(=O)NC5CC4(C)Oc4c(OC)cccc45)c3)CC2)c1 (stereo unspecified) | -18% | -2% | -7% | -3% | ?
CSCC[C@H](NC(=O)C(C)(C)Oc1ccc(Cl)cc1)c1nc2ccccc2[nH]1 | 10µM* | 4% | -8% | 10% | ?
COc1cccc(CCc2ccccc2OCC(CN(C)C)OC(=O)CCC(=O)O)c1 (stereo unspecified) | 3.4µM* | nt | nt | nt | 4.8µM*
CCc1noc2c1/C(=N\O)CC(c1ccccc1)C2 (stereo unspecified) | 85% | -2% | -2% | 0% | 8.3µM*
NC(=O)c1ccc[n+](Cc2ccccc2)c1 | -15% | 0% | 2% | -4% | 7%
COc1cc(C2OC(=O)C3C(c4ccc(OC(C)=O)c(OC)c4)OC(=O)C23)ccc1OC(C)=O (stereo unspecified) | nt | nt | nt | 5% | nt
CN1[C@@H](Cc2ccccc2)COc2cc(N3CCSCC3)ccc2S1(=O)=O | nt | nt | nt | 4% | nt
O=C(NCCC1=CCCCC1)C1CCC(CNc2c(N3CCCC3)c(=O)c2=O)CC1 (stereo unspecified) | ? | 2% | 2% | 6% | ?
CC(C)CC(=O)Nc1nnc(SCC(=O)Nc2nccs2)s1 | 57% | -1% | -13% | 3% | -3%
O=C(/C=C/c1cn(CC(O)CN2CCCCC2)c2ccccc12)c1cccs1 (stereo unspecified) | ? | 22% | 12% | -8% | 8.3µM*
Cc1c(NC(=O)C(C)OC(=O)c2cccs2)c(=O)n(-c2ccccc2)n1C (stereo unspecified) | 19% | -8% | 4% | -10% | 5%
O=C(CSC1=NC2(CCCCC2)N=C1c1ccccc1)Nc1ccc2c(c1)OCCO2 | ? | 7% | -4% | 15% | 10µM*
COc1ccc(C(=O)N2CCN(CC(=O)N3CCOCC3)CC2)cc1 | 4.7µM*! | 4% | 7% | 1%[18.4 µM] | 18%
COc1ccc(C2=NCCn3c2c2ccc(C(F)(F)F)cc2[n+]3[O-])cc1 | 22% | 2% | nt | 11% | ?
SMILES | Pf growth 96h | SARS PLP yeast | NS1 inh | RE007 growth inh | Pf growth 48h
COc1ccc(C(CNC(=O)c2ccc(S(=O)(=O)Nc3ccc(F)cc3)cc2)N(C)C)cc1 (stereo unspecified) | ? | -17% | -12% | 11% | ?
NC(=O)CSc1nnnn1-c1ccc(OC(F)(F)F)cc1 | 0.19µM* | 10% | 5% | -2% | 6%
CCN1C(=O)[C@@H]2[C@@H](c3ccc(-c4ccc(F)cc4)cc3)N3CCC[C@@]3(C(=O)OC)[C@@H]2C1=O | ? | -2% | nt | -15% | ?
Cc1cc2c(cc1C)C(c1cccc(F)c1)CC(=O)N2 (stereo unspecified) | 13% | -6% | -26% | 0% | -3%
C#CCOCCOCCOCCNc1nc(N2CCN(C(=O)Cn3cc(CCCCN)nn3)CC2)nc(N2CCN(C(=O)[C@H](CCCCN)n3cc(CCCC)nn3)CC2)n1 | ? | -4% | nt | 4% | ?
Cc1ccc(CNC(=O)c2ccc(CNc3c(N4CCCC4)c(=O)c3=O)cc2)cc1 | -11% | 25% | -17% | -6% | nt
Fc1c(F)c(-n2nnc3ccccc32)c(F)c(F)c1Cl | 32% | 1% | 3% | -23% | 7%
CCSC1=NC(C)(C)C=C(/C=C/c2ccc(Cl)cc2Cl)N1 | ? | -5% | -56% | -15% | nt
OC1(c2ccc(OC(F)F)cc2)CSC(=Nc2cccnc2)N1C1CC1 (stereo unspecified) | ? | -7% | -49% | ? | ?
CCCNC(=O)C1(C)CCN(C(=O)Cc2ccc(OC)c(OC)c2)C1 (stereo unspecified) | nt | nt | nt | -16%[18.4 µM] | nt
N#Cc1nc(COc2ccccc2)oc1N1CCC(Cc2ccccc2)CC1 | -1% | -2% | 9% | 0% | 9.3µM*
CCOC(=O)c1sc(NC(=S)NC(=O)C2CCCC2)cc1C | 9.3µM* | -25% | 8% | 3% | ?
CC(=O)c1cccc(CN2CCC(C(=O)Nc3ccc(-c4cccc(C)c4)cc3)CC2)c1 | -29% | -3% | -30% | 0% | 4.1µM*
COc1ccc(N2CCN(C(=O)CSc3nnc4n3C(C)(C)Cc3ccccc3-4)CC2)cc1 | ? | -3% | -13% | -11% | 12µM*
COc1ccc(C[C@H]2CN3C(=NC[C@@H]3Cc3ccc(O)cc3)N2C[C@H](C)NC(=O)c2ccc(C)c(Br)c2)cc1 | 0.83µM* | 1% | 2% | 2% | 1.5µM*
C[C@H](NC(=O)c1ccc(Cl)c(S(=O)(=O)N2CCOCC2)c1)c1nc2ccccc2[nH]1 | 3.3µM* | 2% | nt | -3% | ?
CSC1=NC(C)(C)C=C(/C=C/c2ccc(Cl)cc2Cl)N1 | 12µM* | 1% | nt | -13% | ?
CCOc1cc(-n2cnnn2)c(OCC)cc1NC(=O)c1cnccn1 | 5.2µM* | -3% | 3% | -12% | -3%
COc1ccc(C(CCNC(C)c2ccccc2)C(C)C)cc1 (stereo unspecified) | 9.3µM* | 1% | -2% | -6% | 9.3µM*
COc1ccc(-n2cc(-c3ccccc3)[nH]c2=S)cc1 | ? | -12% | -19% | 15% | 28%
CCOC(=O)c1c(CN2CCOCC2)n(-c2ccccc2)c2cc(Br)c(OC)cc12 | nt | 5% | -2% | 9% | ?
O=C(Nc1nncs1)c1cc(S(=O)(=O)N2CCCCC2)ccc1Cl | 12% | 0% | 14% | 6% | -5%
CCc1cc(C(=O)N=Nc2c(O)[nH]c3c(Br)cc(Br)cc23)c2ccccc2n1 | 4.7µM* | 4% | 25% | -4% | -24%

Screening results as filed in PubChem BioAssay.
